Compound activity: PubChem, NMMLSC
RGS8-Gao: regulators of human RGS8-Galphao interaction. P09471. multiplexed bead flow cytometry, RGS8-Galphao binding; actives lie on both sides. response (percent of control binding), % at 10 µM. 220,000 compounds, 0.34% hits. AID 1423; in the data active = response below about 60% or above about 140%; inactive = in between;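 note: Galphao activated as the GDP aluminium fluoride complex binding bead-coupled RGS8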
Target sequence (P09471 whole entry, looked up): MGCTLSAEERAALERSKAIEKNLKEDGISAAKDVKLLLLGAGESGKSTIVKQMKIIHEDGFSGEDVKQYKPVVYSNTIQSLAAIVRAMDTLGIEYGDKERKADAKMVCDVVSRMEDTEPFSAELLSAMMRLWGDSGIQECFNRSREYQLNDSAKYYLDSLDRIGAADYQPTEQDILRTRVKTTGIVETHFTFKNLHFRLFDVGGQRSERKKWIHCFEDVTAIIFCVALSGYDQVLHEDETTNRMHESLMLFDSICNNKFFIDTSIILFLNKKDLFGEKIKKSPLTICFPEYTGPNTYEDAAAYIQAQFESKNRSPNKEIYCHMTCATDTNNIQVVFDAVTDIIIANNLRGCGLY
GSH bead fluor: GSH bead compound fluorescence profile; 190,000 compounds, 0.25% hits; GSH beads flow cytometry, compound fluorescence 488/530 nm; hits give high values; fluorescence (KMESF) at 10 µM; in the data active = fluorescence above about 89;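 note: glutathione beads carrying GST-tagged Bcl family fusion proteins plus one bare bead set; values are compound well signal with DMSO vehicle wells as background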
RGS4-Gao reg: human RGS4-Galphao interaction regulation. Multiplexed bead flow cytometry, RGS4-Galphao binding; actives lie on both sides. binding response (% of control), % at 10 µM. 220,000 compounds, 0.33% hits; in the data active = binding response below about 49% or above about 150%; inactive = in between;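 note: fluorescent Galphao activated with aluminum fluoride binding bead-coupled RGS4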
Avidin bead fluor: avidin bead compound fluorescence profile. fluorescence (KMESF) at 10 µM. Avidin beads, compound fluorescence 488/530 nm, flow cytometry; hits give high values. 220,000 compounds, 0.38% hits. AID 1775; in the data active = fluorescence above about 47
RGS7-Gao reg: regulators of human RGS7-Galphao interaction. P09471. Multiplexed bead flow cytometry, RGS7-Galphao binding; actives lie on both sides. binding response (% of control), % at 10 µM. 220,000 compounds, 0.35% hits. AID 1439; in the data active = binding response below about 49% or above about 150%; inconclusive = no clear call, values can overlap the other calls; inactive = in between;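 note: fluorescent Galphao held in activated GDP-AlF4 state binding bead-coupled RGS7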
RGS16-Gao HTS: modulates binding between human RGS16 and Galphao; bead-based flow cytometry RGS16-Galphao binding, fluorescence; actives lie on both sides; binding response (% of control), % at 10 µM; 220,000 compounds, 0.38% hits; O15492+P09471; AID 1441;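 note: Galphao activated by GDP with aluminum fluoride before binding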
Target sequence (O15492 whole entry, looked up): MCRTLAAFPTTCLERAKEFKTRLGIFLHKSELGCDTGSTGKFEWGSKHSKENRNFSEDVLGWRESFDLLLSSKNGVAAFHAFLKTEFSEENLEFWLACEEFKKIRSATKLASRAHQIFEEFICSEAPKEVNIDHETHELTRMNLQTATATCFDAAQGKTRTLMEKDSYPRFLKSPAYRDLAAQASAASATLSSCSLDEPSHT
Target sequence (P09471 whole entry, looked up): as the sequence (P09471 whole entry, looked up) above
RGS4-Gao HTS: regulators of human RGS4-Galphao interaction | RGS4–Galpha-o binding response, % at 10 µM | 1,600 compounds, 99% hits | AID 1504 | multiplexed bead flow cytometry, RGS–Galpha-o binding | shares compounds with RGS16-Gao HTS;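 note: fluorescently labeled Galpha-o bound to GDP with aluminium fluoride binding biotinylated RGS beads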
Avidin counter: interferes with biotinylated probe binding to avidin beads; shares compounds with RGS16-Gao HTS; streptavidin beads, fluorescein-biotin binding, flow cytometry; inhibition, % at 10 µM; 1,700 tested, under 10 active;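 active = inhibition above 50%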;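 note: median green fluorescence of gated singlet beads compared with DMSO control wells; 0% = DMSO wells and 100% = complete loss of bead fluorescence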
RGS8-Gao single: RGS8-Galphao interaction regulation, single point confirmation; bead-based flow cytometry RGS8-Galphao binding, fluorescence; actives lie on both sides; 1,700 compounds, 3% hits; binding response (% of control), % at 10 µM; shares compounds with RGS16-Gao HTS; AID 1836; in the data active = binding response below about 72% or above about 130%; inactive = in between;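 note: Galphao activated as GDP AlF4 complex before binding bead RGS8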
RGS7-Gao confirm: confirmation of regulators of human RGS7-Galphao interaction; response (percent of control binding), % at 10 µM; 1,700 compounds, 7.8% hits; bead-based flow cytometry RGS7-Galphao binding; actives lie on both sides; shares compounds with RGS16-Gao HTS; AID 1837; in the data active = response below about 75% or above about 130%; inactive = in between;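 note: fluorescent Galphao activated with GDP and aluminum fluoride binding bead-coupled RGS7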
RGS16-Gao single: RGS16-Galphao interaction regulation, single point confirmation. 1,700 compounds, 4% hits. shares compounds with RGS16-Gao HTS. AID 1838. response (% of control binding), % at 10 µM. bead-based flow cytometry, RGS16-Galphao binding; actives lie on both sides; in the data active = response below about 74% or above about 130%; inactive = in between;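 note: Galphao activated as the GDP aluminium fluoride complex binding bead-coupled RGS16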
RGS4-Gao single: RGS4-Galphao interaction regulation, single point confirmation; binding response (% of control), % at 10 µM; shares compounds with RGS16-Gao HTS; RGS4-Galphao binding, multiplexed bead flow cytometry; actives lie on both sides; AID 1840; 1,700 compounds, 4% hits; in the data active = binding response below about 74% or above about 130%; inactive = in between
RGS19-Gao conf: RGS19-Galphao interaction regulation, single point confirmation; shares compounds with RGS16-Gao HTS; bead-based flow cytometry RGS19-Galphao binding; actives lie on both sides; response (percent of control binding), % at 10 µM; 1,700 compounds, 5% hits; in the data active = response below about 50% or above about 160%; inactive = in between;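 note: 100% = no compound control and 0% = blank background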
Starred values were filed as active, the others as inactive; i = inactive; ? = inconclusive; / = no result shown; [ ] = dose if it differs, or a comment. The list is not random: actives were taken first. Their share in the collection is about 1.2%. Unless noted, the rule behind the calls is not given here.

SMILES	RGS8-Gao	GSH bead fluor	RGS4-Gao reg	Avidin bead fluor	RGS7-Gao reg	RGS16-Gao HTS	RGS4-Gao HTS	Avidin counter	RGS8-Gao single	RGS7-Gao confirm	RGS16-Gao single	RGS4-Gao single	RGS19-Gao conf
CCn1c2ccccc2n2c(=O)c(=O)n(CC(=O)Nc3ccc(C(C)C)cc3)nc12	104	13	101	11	101	114	/	/	/	/	/	/	/
CNC(=O)C1CC(=O)N(CCCc2ccccc2)C(=Nc2ccccc2)S1 (centres undefined)	87	47	94	3	92	22*	94*	1	102	101	104	99	120
NC1=NC(=O)CC(C(=O)Nc2cccc3ccccc23)S1 (centres undefined)	115	10	107	25	109	121	/	/	/	/	/	/	/
CCOC(=O)C1=NN(c2cccc(C)c2)C2(S1)SC(C(C)=O)=C(C)N2c1ccccc1 (centres undefined)	/	50	/	/	/	/	/	1	106	83	106	92	55
CC(=O)N1CCc2c(sc(NC(=O)CN3C(=O)c4ccccc4C3=O)c2C(N)=O)C1	140	18	146	6	157*[activator]	150	146*	-1	105	112	106	109	97
Cc1ccc(N2C(=O)CC(NNc3nc4ccccc4s3)C2=O)cc1 (centres undefined)	34*	13	19*	-1	33*	i	/	0	103	98	99	97	83
CCN(CC)S(=O)(=O)c1cccc(C(=O)N/N=C/c2ccc([N+](=O)[O-])o2)c1	102	12	104	9	?	105	/	/	/	/	/	/	/
COc1cc2c(cc1NC(=O)CSc1nnc(Cc3cccs3)n1Cc1ccco1)oc1ccccc12	99	13	99	14	99	102	/	/	/	/	/	/	/
COc1cc(OC)cc(C(=O)N2CCN(C(=O)COc3ccc4ccccc4c3)CC2)c1	102	39	97	6	94	110	/	/	/	/	/	/	/
O=C(Oc1ccc(Br)cc1)c1cncc(Br)c1	110	36	171*[activator]	89*	159*[activator]	170	/	0	103	112	105	106	102
CCc1ccc(-c2cn(C3CCCCC3)c(=S)[nH]2)cc1	97	18	102	6	104	101	/	/	/	/	/	/	/
Cn1c(=NC(=O)c2ccccc2[N+](=O)[O-])sc2cccc(F)c21	106	/	108	5	?	107	/	/	/	/	/	/	/
CSc1ccc(S(=O)(=O)N(CC(=O)NN=C2CCN(C)CC2)c2ccc(C)cc2)cc1	99	11	112	63*	174*[activator]	101	112*	1	102	125*[activator]	113	112	195*[activator]
COc1ccc2c(C)cc(SCc3c(C)noc3C)nc2c1	154*[activator]	27	114	18	117	345	114*	/	/	/	/	/	/
Cc1cc(Cl)ccc1N=c1ssnc1Cl	77	7	83	8	107	19*	83*	-1	87	93	78	97	55
CCCNC(=O)CN1C(=O)NC2(CCCc3cc(OC)ccc32)C1=O (centres undefined)	148*[activator]	17	108	6	110	253	108*	/	/	/	/	/	/
CC1(C)OC(=O)C(=Cc2ccc(-c3ccc(S(N)(=O)=O)cc3)o2)C(=O)O1	83	65	95	6	94	94	/	-2	72*	88	95	93	50*
C=CCn1c(SCC(=O)NCc2ccco2)nc2ccccc2c1=O	96	25	96	10	93	98	/	/	/	/	/	/	/
CCNC(=O)c1c(NC(=O)C2COc3ccccc3O2)sc2c1CCCC2 (centres undefined)	185*[activator]	22	170*[activator]	3	155*[activator]	-528	/	0	105	110	104	105	95
Cc1ccc(F)c(C2C3C=CCC(c4cccc(-c5ccc(N(C)C)cc5)c4)C3C(=O)N2Cc2ccccc2)c1 (centres undefined)	94	/	89	6	?	86	/	/	/	/	/	/	/
NC(=O)C1CCN(C(=S)NCCc2ccccc2)CC1	95	17	98	9	96	97	/	/	/	/	/	/	/
Cc1ccc(/C=N/NC(=O)c2ccc3nc[nH]c3c2)o1	95	/	156*[activator]	128*	?	92	/	3	98	90	98	96	78
Nc1nc(SCC(=O)Nc2ccccc2)[nH]c(=O)c1-c1ccccc1	/	36	/	/	/	/	/	0	98	96	101	99	106
O=C(CSc1nnc(-c2ccccc2)o1)Nc1ccccc1F	101	22	111	91*	173*[activator]	107	111*	3	99	95	95	95	74
NC(=O)CSc1nnc(-c2ccc(S(=O)(=O)N3CCCCC3)cc2)n1-c1ccccc1	114	17	125	11	111	335*[activator]	125*	1	106	98	106	105	105
CCNC(=S)NNC(=O)c1cc(-c2ccc(OC)cc2)nc2ccccc12	103	15	104	5	104	105	/	/	/	/	/	/	/
CCN1CCN(Cc2cc(=O)oc3ccc(Cl)cc23)CC1	144*[activator]	26	108	10	107	245	108*	2	102	103	102	98	107
CN1CCN(C2=C(Cl)C(=O)C(c3cnc(N4CCCCC4)s3)=C(Cl)C2=O)CC1	64	34	70	2	76	14*	70*	0	27*	18*	-8.3*	63*	-8.1*
COc1cc2c(cc1OC)CN(C(=S)Nc1c(C)cccc1C)CC2	102	17	100	4	97	110	/	/	/	/	/	/	/
C=CCn1c(C(CC(C)C)CC(C)O)n[nH]c1=S (centres undefined)	94	9	101	12	108	84	/	/	/	/	/	/	/
